# PubChem BioAssay (NCI)
# This is part of a sample that, as a whole, favours compounds with a hit. Of some 79,000 tested, about 15% had one in any assay. Unmarked numbers belong to inactive results. The source made the active and inactive calls. Rule as the data show it: active = growth inhibition above about 70%; inactive = the rest.
# Tests used:
# [1] = NCI Yeast Anticancer Drug Screen. Data for the rad52 strain (AID 147);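 also: 0% = growth of vehicle-treated control cultures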; conditions: S. cerevisiae rad52 mutant growth inhibition, hits give high values
# Method in brief: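 Genetically altered yeast (DNA damage repair defect) treated with compound; inhibition calculated relative to vehicle.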
# [2] = NCI Yeast Anticancer Drug Screen. Data for the wt1 strain (AID 149);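 also: 0% = growth of vehicle-treated wt1 cultures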; conditions: S. cerevisiae wt1 strain (SPY 50644) growth inhibition, hits give high values
# Method in brief: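 Readout: yeast growth inhibition, normalised to vehicle controls, in the wt1 strain exposed to test compounds.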
# [3] = NCI Yeast Anticancer Drug Screen. Data for the rad50EPP+ strain (AID 151);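 also: 0% = growth of vehicle-treated control cultures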; conditions: S. cerevisiae rad50 mutant strain, hits give high values
# Method in brief: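 Strain rad50EPP+; compound exposure; % growth inhibition vs vehicle.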
# [4] = NCI Yeast Anticancer Drug Screen. Data for the mgt1 strain (AID 153); conditions: S. cerevisiae mgt1 mutant growth inhibition, hits give high values
# Method in brief: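 Read-out: yeast growth inhibition vs vehicle control. Strain mgt1, drawn from a panel altered in DNA damage repair or cell cycle control.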
# [5] = NCI Yeast Anticancer Drug Screen. Data for the rad50 strain (AID 155);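 also: 0% = growth of vehicle-only cultures of the same strain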; conditions: S. cerevisiae rad50 strain growth inhibition, hits give high values
# Method in brief: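 Compounds were tested on a yeast strain with an engineered DNA damage repair alteration; the reported value is growth inhibition normalised to vehicle treatment.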
# [6] = NCI Yeast Anticancer Drug Screen. Data for the mec2-1 strain (AID 157); conditions: S. cerevisiae mec2-1 strain, hits give high values
# Method in brief: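 Cells of the genetically defined mec2-1 yeast strain are incubated with test compound. Inhibition of growth is calculated against vehicle-treated controls.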
# [7] = NCI Yeast Anticancer Drug Screen. Data for the rad14 strain (AID 159);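 also: 0% = growth of vehicle-treated control cultures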; conditions: S. cerevisiae rad14 strain growth inhibition, hits give high values
# Method in brief: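 Compound-treated yeast with a defined DNA-repair lesion; growth inhibition normalised to vehicle-treated cultures.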
# [8] = NCI Yeast Anticancer Drug Screen. Data for the sgs1 mgt1 strain (AID 161);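 also: 0% = growth of cultures given vehicle only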; conditions: S. cerevisiae sgs1 mgt1 strain, hits give high values
# Method in brief: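 Read-out: growth inhibition vs vehicle controls. Cells: mutant yeast strain deficient in DNA damage repair.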
# [9] = NCI Yeast Anticancer Drug Screen. Data for the CLN2oe strain (AID 163);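 also: 0% = growth of vehicle-only control cultures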; conditions: S. cerevisiae CLN2oe strain, hits give high values
# Method in brief: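 Strain altered in cell-cycle control, incubated with compound; growth compared to solvent-treated controls.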
# [10] = NCI Yeast Anticancer Drug Screen. Data for the cln2 rad14 strain (AID 165);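 also: 0% = growth equal to vehicle treated cultures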; conditions: S. cerevisiae cln2 rad14 strain, hits give high values
# Method in brief: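 The screen exposed genetically defined yeast (cln2 rad14) to test compounds and scored growth inhibition relative to vehicle-treated controls.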
# [11] = NCI Yeast Anticancer Drug Screen. Data for the bub3 strain (AID 167); conditions: S. cerevisiae bub3 mutant strain, hits give high values
# Method in brief: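 Growth of a checkpoint-deficient yeast mutant is measured after compound exposure. Values represent inhibition relative to vehicle.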
# [12] = NCI Yeast Anticancer Drug Screen. Data for the wt2 strain (AID 169);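 also: 0% = growth of vehicle-treated yeast cultures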; conditions: S. cerevisiae wt2 strain growth inhibition, hits give high values
# Method in brief: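 Steps: yeast strain treated with compound; growth recorded; inhibition calculated relative to cultures given vehicle alone.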
# [13] = NCI Yeast Anticancer Drug Screen. Data for the mlh1 strain (AID 171);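 also: 0% = growth of vehicle-treated control cultures of the same strain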; conditions: S. cerevisiae mlh1 strain growth inhibition, hits give high values
# Method in brief: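 Yeast screen: mutant strain plus compound, growth scored against vehicle control wells.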
# [14] = NCI Yeast Anticancer Drug Screen. Data for the sgs1 strain (AID 173);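 also: 0% = growth of vehicle-only control cultures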; conditions: S. cerevisiae sgs1 mutant, hits give high values
# Method in brief: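 Inhibition of yeast growth served as the measure. The mutant strain was treated with each compound, and growth was normalised to cultures receiving vehicle alone.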
# [15] = NCI Yeast Anticancer Drug Screen. Data for the mlh1 rad18 strain (AID 175); conditions: S. cerevisiae mlh1 rad18 strain growth inhibition, hits give high values
# Method in brief: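 Compound-treated yeast growth, normalised to vehicle controls. Strain bears defined DNA repair mutations.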
# [16] = NCI Yeast Anticancer Drug Screen. Data for the rad18 strain (AID 177); conditions: S. cerevisiae rad18 mutant growth inhibition, hits give high values
# Method in brief: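 Inhibition values reflect reduced yeast growth compared with vehicle-treated controls, using a strain engineered with a DNA damage repair defect.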
# [17] = at 5.0 µM (retest, dose inferred, filed as 0.5)
# [18] = at 50.0 µM (retest, dose inferred, filed as 5.0)
compound,measurement,setting,value
Cc1c2cccc(Sc3ccccc3)c2c2c3c(cccc13)[S+](c1ccccc1)C2 (stereo unspecified),growth inhibition,[1]; at 1.2 µM,13%
same,growth inhibition,[1]; at 3.7 µM,41%
same,growth inhibition,[1]; at 11.0 µM,96% (active)
same,growth inhibition,[1]; at 33.0 µM,95% (active)
same,growth inhibition,[1]; at 100.0 µM,88% (active)
same,growth inhibition,[2]; at 1.2 µM,8%
same,growth inhibition,[2]; at 3.7 µM,19%
same,growth inhibition,[2]; at 11.0 µM,96% (active)
same,growth inhibition,[2]; at 33.0 µM,96% (active)
same,growth inhibition,[2]; at 100.0 µM,88% (active)
same,growth inhibition,[3]; at 1.2 µM,4%
same,growth inhibition,[3]; at 3.7 µM,12%
same,growth inhibition,[3]; at 11.0 µM,39%
same,growth inhibition,[3]; at 33.0 µM,88% (active)
same,growth inhibition,[3]; at 100.0 µM,88% (active)
same,growth inhibition,[4]; at 1.2 µM,5%
same,growth inhibition,[4]; at 3.7 µM,4%
same,growth inhibition,[4]; at 11.0 µM,97% (active)
same,growth inhibition,[4]; at 33.0 µM,95% (active)
same,growth inhibition,[4]; at 100.0 µM,90% (active)
same,growth inhibition,[5]; at 1.2 µM,25%
same,growth inhibition,[5]; at 3.7 µM,69%
same,growth inhibition,[5]; [17],58%
same,growth inhibition,[5]; at 11.0 µM,97% (active)
same,growth inhibition,[5]; at 33.0 µM,94% (active)
same,growth inhibition,[5]; [18],97% (active)
same,growth inhibition,[5]; at 50.0 µM,90.9% (active)
same,growth inhibition,[5]; at 100.0 µM,82% (active)
same,growth inhibition,[6]; at 1.2 µM,7%
same,growth inhibition,[6]; at 3.7 µM,30%
same,growth inhibition,[6]; [17],28%
same,growth inhibition,[6]; at 11.0 µM,98% (active)
same,growth inhibition,[6]; at 33.0 µM,95% (active)
same,growth inhibition,[6]; [18],97% (active)
same,growth inhibition,[6]; at 50.0 µM,93.5% (active)
same,growth inhibition,[6]; at 100.0 µM,91% (active)
same,growth inhibition,[7]; at 1.2 µM,-1%
same,growth inhibition,[7]; at 3.7 µM,17%
same,growth inhibition,[7]; at 11.0 µM,98% (active)
same,growth inhibition,[7]; at 33.0 µM,96% (active)
same,growth inhibition,[7]; at 100.0 µM,90% (active)
same,growth inhibition,[8]; [17],18%
same,growth inhibition,[8]; [18],98% (active)
same,growth inhibition,[8]; at 50.0 µM,94.2% (active)
same,growth inhibition,[9]; at 1.2 µM,-3%
same,growth inhibition,[9]; at 3.7 µM,-1%
same,growth inhibition,[9]; at 11.0 µM,96% (active)
same,growth inhibition,[9]; at 33.0 µM,92% (active)
same,growth inhibition,[9]; at 100.0 µM,84% (active)
same,growth inhibition,[10]; [17],7%
same,growth inhibition,[10]; [18],96% (active)
same,growth inhibition,[10]; at 50.0 µM,93.4% (active)
same,growth inhibition,[11]; at 1.2 µM,-5%
same,growth inhibition,[11]; at 3.7 µM,27%
same,growth inhibition,[11]; [17],16%
same,growth inhibition,[11]; at 11.0 µM,97% (active)
same,growth inhibition,[11]; at 33.0 µM,94% (active)
same,growth inhibition,[11]; [18],97% (active)
same,growth inhibition,[11]; at 50.0 µM,95.2% (active)
same,growth inhibition,[11]; at 100.0 µM,87% (active)
same,growth inhibition,[12]; at 1.2 µM,6%
same,growth inhibition,[12]; at 3.7 µM,25%
same,growth inhibition,[12]; at 11.0 µM,97% (active)
same,growth inhibition,[12]; at 33.0 µM,95% (active)
same,growth inhibition,[12]; at 100.0 µM,86% (active)
same,growth inhibition,[13]; at 1.2 µM,0%
same,growth inhibition,[13]; at 3.7 µM,22%
same,growth inhibition,[13]; at 11.0 µM,98% (active)
same,growth inhibition,[13]; at 33.0 µM,96% (active)
same,growth inhibition,[13]; at 100.0 µM,93% (active)
same,growth inhibition,[14]; at 1.2 µM,10%
same,growth inhibition,[14]; at 3.7 µM,40%
same,growth inhibition,[14]; at 11.0 µM,97% (active)
same,growth inhibition,[14]; at 33.0 µM,95% (active)
same,growth inhibition,[14]; at 100.0 µM,87% (active)
same,growth inhibition,[15]; [17],18%
same,growth inhibition,[15]; [18],97% (active)
same,growth inhibition,[15]; at 50.0 µM,93.3% (active)
same,growth inhibition,[16]; at 1.2 µM,28%
same,growth inhibition,[16]; at 3.7 µM,65%
same,growth inhibition,[16]; at 11.0 µM,97% (active)
same,growth inhibition,[16]; at 33.0 µM,95% (active)
same,growth inhibition,[16]; at 100.0 µM,83% (active)
Cc1cc(NCCCCCCCCNc2cc(C)nc3cc(N)ccc23)c2ccc(N)cc2n1,growth inhibition,[1]; at 1.2 µM,-41%
same,growth inhibition,[1]; at 3.7 µM,-45%
same,growth inhibition,[1]; at 11.0 µM,75% (active)
same,growth inhibition,[1]; at 33.0 µM,98% (active)
same,growth inhibition,[1]; at 100.0 µM,95% (active)
same,growth inhibition,[2]; at 1.2 µM,-65%
same,growth inhibition,[2]; at 3.7 µM,-41%
same,growth inhibition,[2]; at 11.0 µM,92% (active)
same,growth inhibition,[2]; at 33.0 µM,98% (active)
same,growth inhibition,[2]; at 100.0 µM,96% (active)
same,growth inhibition,[3]; at 1.2 µM,-47%
same,growth inhibition,[3]; at 3.7 µM,-30%
same,growth inhibition,[3]; at 11.0 µM,50%
same,growth inhibition,[3]; at 33.0 µM,95% (active)
same,growth inhibition,[3]; at 100.0 µM,95% (active)
same,growth inhibition,[4]; at 1.2 µM,-72%
same,growth inhibition,[4]; at 3.7 µM,-79%
same,growth inhibition,[4]; at 11.0 µM,80% (active)
same,growth inhibition,[4]; at 33.0 µM,98% (active)
same,growth inhibition,[4]; at 100.0 µM,95% (active)
same,growth inhibition,[5]; at 1.2 µM,-39%
same,growth inhibition,[5]; at 3.7 µM,-32%
same,growth inhibition,[5]; [17],15%
same,growth inhibition,[5]; at 11.0 µM,92% (active)
same,growth inhibition,[5]; at 33.0 µM,97% (active)
same,growth inhibition,[5]; [18],98% (active)
same,growth inhibition,[5]; at 50.0 µM,90.2% (active)
same,growth inhibition,[5]; at 100.0 µM,96% (active)
same,growth inhibition,[6]; at 1.2 µM,-70%
same,growth inhibition,[6]; at 3.7 µM,-55%
same,growth inhibition,[6]; [17],12%
same,growth inhibition,[6]; at 11.0 µM,91% (active)
same,growth inhibition,[6]; at 33.0 µM,98% (active)
same,growth inhibition,[6]; [18],98% (active)
same,growth inhibition,[6]; at 50.0 µM,91.4% (active)
same,growth inhibition,[6]; at 100.0 µM,96% (active)
same,growth inhibition,[7]; at 1.2 µM,-40%
same,growth inhibition,[7]; at 3.7 µM,-35%
same,growth inhibition,[7]; at 11.0 µM,87% (active)
same,growth inhibition,[7]; at 33.0 µM,97% (active)
same,growth inhibition,[7]; at 100.0 µM,96% (active)
same,growth inhibition,[8]; [17],8%
same,growth inhibition,[8]; [18],99% (active)
same,growth inhibition,[8]; at 50.0 µM,92.1% (active)
same,growth inhibition,[9]; at 1.2 µM,-18%
same,growth inhibition,[9]; at 3.7 µM,-20%
same,growth inhibition,[9]; at 11.0 µM,39%
same,growth inhibition,[9]; at 33.0 µM,97% (active)
same,growth inhibition,[9]; at 100.0 µM,94% (active)
same,growth inhibition,[10]; [17],18%
same,growth inhibition,[10]; [18],98% (active)
same,growth inhibition,[10]; at 50.0 µM,88% (active)
same,growth inhibition,[11]; at 1.2 µM,-64%
same,growth inhibition,[11]; at 3.7 µM,-45%
same,growth inhibition,[11]; [17],39%
same,growth inhibition,[11]; at 11.0 µM,90% (active)
same,growth inhibition,[11]; at 33.0 µM,97% (active)
same,growth inhibition,[11]; [18],99% (active)
same,growth inhibition,[11]; at 50.0 µM,91.5% (active)
same,growth inhibition,[11]; at 100.0 µM,93% (active)
same,growth inhibition,[12]; at 1.2 µM,-39%
same,growth inhibition,[12]; at 3.7 µM,-36%
same,growth inhibition,[12]; at 11.0 µM,55%
same,growth inhibition,[12]; at 33.0 µM,97% (active)
same,growth inhibition,[12]; at 100.0 µM,95% (active)
same,growth inhibition,[13]; at 1.2 µM,-88%
same,growth inhibition,[13]; at 3.7 µM,-63%
same,growth inhibition,[13]; at 11.0 µM,92% (active)
same,growth inhibition,[13]; at 33.0 µM,97% (active)
same,growth inhibition,[13]; at 100.0 µM,94% (active)
same,growth inhibition,[14]; at 1.2 µM,-64%
same,growth inhibition,[14]; at 3.7 µM,-72%
same,growth inhibition,[14]; at 11.0 µM,65%
same,growth inhibition,[14]; at 33.0 µM,95% (active)
same,growth inhibition,[14]; at 100.0 µM,94% (active)
same,growth inhibition,[15]; [17],7%
same,growth inhibition,[15]; [18],98% (active)
same,growth inhibition,[15]; at 50.0 µM,89.2% (active)
same,growth inhibition,[16]; at 1.2 µM,-45%
same,growth inhibition,[16]; at 3.7 µM,-65%
same,growth inhibition,[16]; at 11.0 µM,66%
same,growth inhibition,[16]; at 33.0 µM,97% (active)
same,growth inhibition,[16]; at 100.0 µM,93% (active)
